# An excerpt weighted towards active compounds, which were near 4.7% of everything screened.
# tim23-1 inh = growth inhibitors of tim23-1 mutant yeast, primary screen, luminescence, uHTS; AID 463212, 2010; 1.3% of 330,000 active; S. cerevisiae tim23-1 growth, BacTiter-Glo luminescence, 24 h; inhibition, % at 20 µM;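 active = growth inhibition of the mutant yeast at or above 50%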;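 note: temperature-sensitive mutant grown at 25 °C; plate controls were DMSO-treated mutant yeast for no effect and medium wells lacking yeast for full effect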
# SKKanGAS inh = S. pyogenes SKKanGAS growth inhibitors in kanamycin, primary screen, streptokinase expression inhibitor project, SKKanGAS strain, BacTiter-Glo luminescence. 6 h. inhibition, % at 7.5 µM. 1.3% of 300,000 active. AID 1662, 2009;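 active = mean replicate score, as percent of positive control median, at least 50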;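 note: strain carries kanamycin resistance gene driven by streptokinase promoter and grows in 40 µg/ml kanamycin; loss of luminescence reflects streptokinase promoter inhibition or plain growth inhibition; 0% = median of DMSO wells and 100% = positive control at its reference dose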
# tim10-1 inh = growth inhibitors of tim10-1 mutant yeast, primary screen, luminescence, uHTS | S. cerevisiae tim10-1 ts strain growth, BacTiter-Glo, 24 h | inhibition, % at 20 µM | 2.2% of 330,000 active;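 active = inhibition of at least 40%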;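 note: mutant grown at 25 °C; 0% = DMSO wells with yeast and 100% = wells holding no yeast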
# PfHsp90 set2 = growth inhibition of PfHsp90-expressing yeast, primary screen, antimalarial PfHsp90 inhibitor project, S. cerevisiae, BacTiter-Glo luminescence, single point, set 2. BacTiter-Glo ATP, 48 h; yeast lacking PDR1 and PDR3 efflux regulators. inhibition, % at 9.4 µM. 0.32% of 310,000 active. AID 504621, 2011;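 active = every replicate shows inhibition above about 80%, whatever the replicate mean, limit read from the data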;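 note: 0% = DMSO neutral controls and 100% = 20 µM radicicol positive controls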
# TIM10 inh = growth inhibitors of isogenic TIM10 control yeast, primary screen, counter-screen for tim10-1 yeast inhibitor project, luminescence, uHTS | inhibition, % at 10 µM | S. cerevisiae TIM10 strain growth, BacTiter-Glo luminescence, 24 h | 1.4% of 330,000 active;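 active = inhibition of 40% or more at the single tested concentration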;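 note: wild-type TIM10 isogenic control strain grown at permissive 25 °C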
# EBI2 block = EBI2 receptor antagonists, beta-arrestin recruitment, primary screen, cell-based, luminescence, 7a,25-OHC stimulation, uHTS; G-protein coupled receptor 183 (Homo sapiens), P32249; 7a,25-OHC stimulated; inhibition, % at 5 µM; 0.81% of 360,000 active; in the data active = inhibition above about 38%;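 note: enzyme fragment complementation signal reports receptor beta-arrestin coupling in cells; 0% = agonist plus DMSO wells and 100% = wells without agonist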
# Target sequence (P32249 whole entry, looked up, the tested form may be a part): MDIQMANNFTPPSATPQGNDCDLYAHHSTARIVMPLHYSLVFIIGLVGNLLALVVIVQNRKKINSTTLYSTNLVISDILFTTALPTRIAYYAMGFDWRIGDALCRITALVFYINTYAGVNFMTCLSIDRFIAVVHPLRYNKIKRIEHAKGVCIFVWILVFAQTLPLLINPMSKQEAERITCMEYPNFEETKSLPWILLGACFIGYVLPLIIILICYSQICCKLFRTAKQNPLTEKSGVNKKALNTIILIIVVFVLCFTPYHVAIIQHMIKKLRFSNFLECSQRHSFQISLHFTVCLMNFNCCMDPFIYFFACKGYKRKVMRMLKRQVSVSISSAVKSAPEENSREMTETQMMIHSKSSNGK
# Numbers without * were called inactive; nt = no result given.
SMILES,tim23-1 inh,SKKanGAS inh,tim10-1 inh,PfHsp90 set2,TIM10 inh,EBI2 block
Cc1ccccc1NC(=O)CCc1nnc2ccc(N3CCC4(CC3)OCCO4)nn12,-11.3,-8.6,-2.9,13.3,10.2,-9.9
Cc1ccc2c(c1)c(/C=C/c1cc[n+](C)cc1)c(C)n2C,-2.7,-2.2,16.1,10.6,17.8,-6.6
CC(C)OC(=O)c1ccc(NCc2cc(O)ccc2O)cc1,nt,nt,nt,87.3*,nt,-4.5
CCN(CC)S(=O)(=O)c1cccc(NC(=O)CNc2cccc(S(=O)(=O)N3CCOCC3)c2)c1,-5.3,-2.9,4.5,-21.2,-0.6,2.2
COc1ccc(Cl)cc1C(=O)NNC(=S)NC(=O)c1cc(-c2ccccc2)nc2ccccc12,10.8,80.4*,8.6,-8.6,16.0,-8.0
O=C(NC1CCCCC1)c1sc(=S)n2c1[nH]c(=O)c1ccccc12,18.6,60.0*,38.6,nt,31.6,2.0
O=[N+]([O-])c1ccc(O)c(/C=N/Nc2ccccn2)c1,nt,-2.9,nt,110.6*,nt,63.6*
Cc1[nH]c2ccccc2c1C(=O)COC(=O)c1ccc2c(=O)n3c(nc2c1)CCC3,14.0,93.0*,7.5,-40.2,18.7,-7.1
O=C1COc2ccc(N3C(=O)c4ccccc4C3=O)cc2N1,-1.1,0.0,7.1,nt,10.4,nt
COc1ccc(C(c2c(C)[nH]n(-c3ccccc3)c2=O)c2c(C)[nH]n(-c3ccccc3)c2=O)cc1OC,35.7,26.0,37.5,9.0,21.5,-9.5
Cc1cccc(OCCn2c(NC(=O)c3ccco3)nc3ccccc32)c1,38.5,62.0*,25.7,-12.9,33.5,0.5
CCCCC(=O)NC(c1ccc(N(CC)CC)cc1)c1ccc2cccnc2c1O (stereo not drawn),43.6,44.0,-5.1,72.0,-71.5,10.5
Cc1cccnc1C(NC(=O)C1CCN(CCCc2ccccc2)CC1)c1ccc(F)cc1 (stereo not drawn),nt,nt,nt,nt,nt,-7.3
CC(C)Cn1c(/C=N/Nc2nc3ccccc3[nH]2)nc2ccccc21,nt,96.6*,nt,-4.9,nt,15.9
Cc1nn(-c2ccccc2)c(C)c1-c1nnc(-c2c(C)nn(-c3ccccc3)c2C)o1,-7.7,57.0*,-12.7,-8.1,-23.8,7.2
CCCc1n(CC)c2ccccc2[n+]1CC(O)COC1CCCCC1 (stereo not drawn),2.8,0.1,4.9,10.5,-7.8,-3.6
COc1ccccc1-c1cc(-c2ccccc2)nc(SCC(=O)O)c1C#N,6.7,83.8*,13.2,2.2,11.0,1.6
Cc1ccc(N(C(=O)c2snc(C(N)=O)c2N)C(C(=O)NC2CCCC2)c2ccncc2)cc1 (stereo not drawn),9.1,-0.2,2.1,19.3,-14.1,6.0
COc1ccc(NC(=O)COC(=O)Cn2cnc3ccccc32)cc1,5.8,nt,0.8,7.4,0.5,-3.0
CN(C)CCCN(C(=O)CCS(=O)(=O)c1ccccc1)c1nc2cc3c(cc2s1)OCO3,16.6,-4.6,26.2,0.0,23.9,41.7*
CCc1nc2ccc(C(=O)NCCN3CCOCC3)cn2c1N(C)Cc1ccc(OC)cc1,nt,nt,nt,nt,nt,1.9
CC1(C)N=C(SCC(=O)Nc2ccc(Cl)cc2Cl)C(c2ccccc2)=N1,20.0,2.8,21.5,98.6*,11.9,-1.9
S=c1[nH]cnc2scc(-c3ccc(Cl)cc3)c12,-9.1,76.1*,7.0,nt,-23.7,14.3
CCCc1nc(SCC(=O)N2CCCCCC2)c2c(=O)n(C)c(=O)n(C)c2n1,nt,50.1*,nt,nt,nt,nt
O=C1NC(=S)S/C1=C\C=C\c1ccc([N+](=O)[O-])o1,nt,nt,nt,106.0*,nt,3.6
Cc1cc(-c2csc3nc[nH]c(=S)c23)cc(C)c1C,27.2,91.6*,39.4,-32.3,26.3,-0.9
CC(=O)c1ccc(NC(=S)NCCCn2ccnc2)cc1,0.0,-0.2,4.3,7.5,-11.7,1.3
CNS(=O)(=O)c1cnccc1N1CCN(c2cccc(C(F)(F)F)c2)CC1,-2.1,-4.4,-5.4,-1.0,1.7,-0.5
FC(F)Oc1ccc(NC(=S)NCc2ccccc2)cc1,20.9,7.6,11.7,-10.8,-1.8,-3.7
CN1CCN(S(=O)(=O)c2ccc(Sc3nnnn3-c3ccccc3)c([N+](=O)[O-])c2)CC1,28.2,-3.2,23.4,-16.8,9.9,-69.9
